Results taken from PubChem BioAssay AID624301 (The Scripps Research Institute Molecular Screening Center, 2012).
Activity calls are given as the source filed them.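 Rule for the calls: active = relative activity ratio in the reporter plus Dax-1 wells above 5 or under 0.1 at any tested dose; inactive = ratio stays between 0.1 and 5 at every dose.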

Test: DAX1 inhibitors in Gal4 CAT reporter cells – cell-based, CAT activity, absorbance, powder samples, DAX1 inhibitor project, dose response (AID 624301)
Details: HEK293 Gal4-DAX1 CAT reporter, ELISA absorbance, CAT reporter alone; at 100 µM (top of the series)

| SMILES | relative activity ratio, higher = derepression |
| --- | --- |
| Cn1c(=O)n(C)c2cc(C(=O)Nc3ccc4c(c3)OCCO4)ccc21 | 0.59 (active) |
| Cn1c(=O)n(C)c2cc(C(=O)Nc3ccc4c(c3)OCO4)ccc21 | 0.92 (active) |
